L3MBTL1 block: L3MBTL1 (human) inhibition. Q9Y468. AlphaScreen L3MBTL1–H3K9me1 peptide binding. Potency, µM (titrated, usually from 57.1 µM), for inactives: top-dose activity, negative = inhibition, hits mostly inhibitors. 0.66% of 230,000 active; further: on the % scale 0 is the no-effect control and ±100 the full control effect; nearly all actives have a fitted effect of over 60% in size
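L3MBTL1 (50 nM) pre-complexed 30 min with biotinylated H3(1-15)K9me1 peptide (75 nM), then compounds added for 30 min at room temperature; AlphaScreen streptavidin donor/nickel chelate acceptor beads (10 ug/mL final) read after 30 min dark incubation.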
HP1b chromo inh: HP1-beta chromodomain-methylated histone interaction inhibition | AlphaScreen HP1-beta / biotin-H3K9me3 peptide binding | Potency, µM (series often up to 114 µM), inactives show at the top dose activity change, negative = inhibition, hits mostly inhibitors | 0.56% of 390,000 active | AID 540317; further: nearly all actives have a fitted effect of over 70% in size
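AlphaScreen: HP1-beta (50 nM) preformed 30 min with biotin-H3(1-18)K9me3 peptide (50 nM) in PBS pH 7.4, 0.01% Tween-20. Compound added for 30 min at RT, then streptavidin donor/nickel chelate acceptor beads (10 ug/mL) for 30 min.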
G9a inh: G9a (human) methyltransferase inhibition; Q96KQ7; G9a H3K9 monomethylation, AlphaScreen, 2 h; Potency, µM (doses to about 102 µM), inactives show at the top dose activity, negative = inhibition, actives largely listed as inhibitors; 8.8% of 350,000 active; AID 504332; further: on the % scale 0 is the no-effect control and ±100 the full control effect; nearly all actives have a fitted effect of over 75% in size
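Quantitative HTS format: methyltransferase activity on a biotin-tagged H3K9 peptide is measured by AlphaScreen, using a rabbit anti-monomethyl-H3K9 antibody with streptavidin donor and anti-IgG acceptor beads. Final levels are 20 nM enzyme, 500 nM peptide, 20 uM SAM; 2 h RT.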
JMJD2A Tudor inh: JMJD2A Tudor domain (human) inhibition; O75164; AID 504339; Potency, µM (doses to about 114 µM), for inactives: at the highest dose activity change, negative = inhibition, actives largely listed as inhibitors; 4.4% of 390,000 active; AlphaScreen JMJD2A-Tudor / H3K4me3 peptide binding; further: on the % scale 0 is the no-effect control and ±100 the full control effect; nearly all actives have a fitted effect of over 50% in size
BAZ2B inh: BAZ2B (human) inhibition | AID 504333 | 4.4% of 360,000 active | Potency, µM (top dose mostly 114 µM), without a hit: at the highest dose activity change, negative = inhibition, most hits filed as inhibitors | Q9UIF8 | AlphaScreen BAZ2B-H3K14Ac peptide displacement; further: on the % scale 0 is the no-effect control and ±100 the full control effect; nearly all actives have a fitted effect of over 60% in size
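Complex of BAZ2B and biotin-H3K14Ac (50 nM apiece) forms over 30 min at RT, then faces library compounds up to 110 uM for another 30 min; AlphaScreen beads added, 20 min dark incubation, luminescence read.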
* = called active by the depositor; u = inconclusive; x = not tested or not shown; ! = not active in a repeat; [ ] = another dose, or the depositor's remark. A selection: hits, their analogues and other compounds. The true share with any hit is near 11%. The call rests on the fitted dose curve; in most records, active means well fitted inhibition curve with a large enough effect; inconclusive means small, poorly fitted or top-dose-only effect; inactive means no such curve, though single readings can be large or run the other way. Potency means the concentration at half of the fitted maximal effect.

SMILES	L3MBTL1 block	HP1b chromo inh	G9a inh	JMJD2A Tudor inh	BAZ2B inh
Cc1cc2nc(-c3ccc(=O)[nH]c3)n(C)c2cc1C	x	17%	2%	2%	-9%
O=C(CSc1nc2ccccc2c(=O)[nH]1)c1ccc(O)c(O)c1	-5%[11.4 µM]	-58%	5%[12.7 µM]	56µM*	-8%
Cc1ccc(/C=N/n2c(C3CCCCC3)n[nH]c2=S)cc1	x	-20%	10µM*	u	3%
Clc1ccc(OCCCn2ccnc2)c(Br)c1	-18%	16µM*	3.5µM*	5.6µM*	32µM*
Cc1cc[n+](-c2nc([O-])sc2/C=N/Nc2ccc([N+](=O)[O-])cc2)cc1	x	-21%	45µM*	-33%	u
CC(=O)c1c(C)[nH]c(C(=O)Nc2nc(C)cs2)c1C	-1%	13%	-36%	-8%	50µM*
O=C(NCc1nnc(SCC(=O)N2CCCC2)o1)c1c(F)cccc1F	x	26%	45%	4%	0%
COc1ccc(CNC(=O)Cn2ccc3cc(S(=O)(=O)N4CCCC4)ccc32)c(OC)c1	x	36%	6%[59 µM]	-2%	-21%
COc1ccc(CNc2ncncc2-c2ccccc2C(F)(F)F)c(OC)c1	x	x	2%[0.501 µM]	x	x
Cc1c(N(C)C)nc2ccccc2c1N	6%[11.4 µM]	14µM*	u	1µM*	45µM*
CC(NC(=O)c1cccc(NC(=O)c2nsc3ccccc23)c1)c1ccccc1 (stereo not drawn)	x	17%[57 µM]	-3%[59 µM]	-9%	2%
O=C1CC(=O)N(c2cccc(F)c2)N1	0%	18%	56µM*	-11%	-38%
COCC1CCN(Cc2c(C(=O)N3CCc4ccccc4C3)nc3ccc(Cl)cn23)C1 (stereo not drawn)	x	25%	40µM*	-27%	-34%
Cn1c(SCC(=O)Nc2ccccc2)nnc1-c1ccc2nonc2c1	6%	25%	-4%[59 µM]	-5%	1%
Nc1nc(O)c(N=Nc2ccc(S(N)(=O)=O)cc2)c(=O)[nH]1	x	32%	u	-3%	3%
COc1ccc(C(=O)c2c(N)c(C(=O)Nc3cccc(OC)c3)c3ccccn23)cc1	x	6%	28µM*	-22%	0%
Cc1ccc(NC(=O)CSc2ccc3nnc(-c4ccccn4)n3n2)cc1	x	48%	45%	-27%	4%
CCN1CCN(CCCOc2ccc(Cl)cc2Br)CC1	26%	u	x	22µM*	20µM*
O=c1[nH]c(=O)n([C@@H]2C[C@H](O)[C@H](CO)O2)cc1C(F)(F)F	x	x	19%[21.5 µM]	x	x
COc1ccccc1C(=O)Nc1nnc(SCc2cc(=O)n3ccc(C)cc3n2)s1	x	15%[57 µM]	0%[59 µM]	-16%	3%
Cc1cc(C)c(-n2c(C)cc(/C=C3/NC(=O)NC3=O)c2C)c(C)c1	-21%	u	u	u	50µM*
CC(C)(C)OC(=O)n1cccc1/C=C1\c2ccccc2C(=O)N1c1ccccc1	x	-37%	x	63µM*	x
CC(C)NC(=O)C(=O)NNC(=O)CCc1ccccc1	-4%	20%	u	14µM*	-39%
COc1ccc(C(CC(=O)Nc2cccc(C)c2C)N2Cc3ccccc3C2=O)cc1 (stereo not drawn)	x	8%	-20%[59 µM]	-25%	-6%
COc1cccc(NC(=S)N2CCC(NC(=O)c3ccco3)CC2)c1	x	34%	6%	-3%[57.1 µM]	-10%
SMILES	L3MBTL1 block	HP1b chromo inh	G9a inh	JMJD2A Tudor inh	BAZ2B inh
Cc1ccc(SCC(=O)NCCN2C(=O)CSC2=O)cc1C	x	29%	-4%[59 µM]	-11%	7%
O=C(O)CCCCCN1C(=O)C(O)=C(C(=O)/C=C/c2ccccc2)C1c1ccc2c(c1)OCO2 (stereo not drawn)	-11%	19%	50µM*	22µM*	u
O=C1CCN(C(=O)c2cccs2)c2ccccc21	4%	21%[57 µM]	1%	1%	4%
Cc1ccc(CN2CCN(C(=O)C3CCCO3)CC2)cc1 (stereo not drawn)	0%	5%	u	-17%	11%
COCCNC(=O)c1ccc2c(=O)n(CCCN3CCCC3=O)c(=S)[nH]c2c1	x	14%	u	u	u
O=[N+]([O-])c1ccc(NN=Cc2ccccc2)nc1	x	27%	x	-15%	x
Cc1ccc(C(Nc2ccccn2)c2ccc3cccnc3c2O)cc1 (stereo not drawn)	x	-8%	7.9µM*	20µM*	28µM*
Cc1cc(CNC(=O)CC2C(=O)NCCN2Cc2ccccc2)nn1C (stereo not drawn)	x	51%	45µM*	-10%	-2%
Cc1cc(C)c2[nH]c(C(=O)Nc3ccc(F)cc3Br)cc2c1	x	3%	50µM*	-19%	-9%
Cc1ccc(N/C=C/C(=O)c2cccs2)cc1C	18%	62%	-1%	1%	0%
CCOC(=O)c1c(C)oc2c1cc(NS(=O)(=O)c1ccc(C(=O)O)cc1)c1ccccc12	x	-22%	35µM*	-21%	-29%
CC(C)(C)c1cc(CN2CCCC(O)C2)c(O)c(C(C)(C)C)c1 (stereo not drawn)	x	9%	u	u	79µM*
COCCn1nnnc1C(c1ccc(OC)cc1)N1CCC(C)CC1 (stereo not drawn)	x	18%	-29%[12.7 µM]	-9%	u
O=C1Cc2cc(S(=O)(=O)N3CCN(c4ccc([N+](=O)[O-])cc4)CC3)ccc2N1	x	x	x	-31%	x
Cc1cc(C)c2c(n1)sc1c(-c3ccccc3)c(C#N)c(N)nc12	4%	26%	7.9µM*	u	27%
COc1cccc(CNC(=O)CCNC(=O)N2CCn3c2nc2ccccc23)c1	x	47%	u	-22%	-11%
Clc1ccc(-c2nnc(-c3ccc(Br)cc3)c(N3CCSCC3)n2)cc1	-4%	3%	40%[12.7 µM]	-22%	u
Cc1cccc(CNc2ncncc2-c2ccccc2Cl)c1	x	x	-40%[0.501 µM]	x	x
NCc1c(O)ccc2ccccc12	2%	x	7.9µM*	x	-29%
Cc1ccc(C)n1-c1nnc(N2CCCC(C(=O)NCc3ccc(F)cc3)C2)s1 (stereo not drawn)	x	-10%	2%[59 µM]	-24%	-4%
O=C(/C=C/c1cn(-c2ccccc2)nc1-c1ccc2c(c1)OCCO2)NCCO	x	-17%	0%	-18%	-30%
Cc1ccc(/C=C(\NC(=O)c2ccccc2)C(=O)N2CCCCC2)cc1	2%	31%	u	-16%	-24%
CC(=O)c1ccc(C2CC34CNS(=O)(=O)C3CC2O4)cc1 (stereo not drawn)	x	-23%	x	79µM*	x
O=C(c1cc2ccccc2oc1=O)N(Cc1ccco1)Cc1cccs1	x	-8%	6%[12.7 µM]	-30%	-35%
Oc1ccc(NCc2ccccc2OCc2ccc(Cl)cc2)cc1	x	5%	7.9µM*	u	-25%
CCCSCCCNC(=O)C1CCN(c2nc3ccccc3nc2C(F)(F)F)CC1	x	19%	-15%[59 µM]	-6%	-1%
CN(C)CCCNCC(=O)NN(c1ccccc1)c1ccccc1	x	-32%	-131%[59 µM]	0.79µM*	32µM*
N#CC1=C(N)SC(N)=C(C#N)C1c1ccc([N+](=O)[O-])cc1	-13%	-37%	8.9µM*	56µM*	-37%
